According to PubChem BioAssay (Tox21):
Where “and” joins values, the source holds several entries; their conditions need not be identical. Equal entries are not always repeated. Records with an inconclusive call do not appear. Where a structure was tested more than once in an assay, its records may differ in their call. Calls of active or inactive are those of the source. Unless noted, the call rests on the fitted dose curve; in most records, active means well fitted curve in the direction sought with a large enough effect in the repeat runs; inconclusive means weak or mixed curves; inactive means no such curve, though single readings can be large; an effect the other way counts as inactive or inconclusive.

How the values were obtained:
[1] = qHTS assay to identify small molecule agonists of the estrogen receptor alpha (ER-alpha) signaling pathway in the presence of an antagonist - cell viability counter screen (AID 1259386);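 further: cells exposed to compounds for 22 h at 37 °C before the viability read; nearly all actives have a fitted effect of over 30% in size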; further: potency means the concentration at half of the fitted maximal effect
Method in brief: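 Cytotoxicity was measured in parallel with the ERE-luciferase agonist screen, in the same wells. The cells were VM7Luc4E2, which endogenously express ER-alpha, and treatment was with compounds plus 10.0nM ICI-182,780 for 22hr.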

[2] = target: Progesterone receptor (Homo sapiens) (UniProt P06401); assay: qHTS assay to identify small molecule agonists of the progesterone receptor (PR) signaling pathway (AID 1346784; calls by dose curve; further: nearly all actives have a fitted effect of over 30% in size)
Progesterone receptor (Homo sapiens), sequence (P06401 whole entry, looked up): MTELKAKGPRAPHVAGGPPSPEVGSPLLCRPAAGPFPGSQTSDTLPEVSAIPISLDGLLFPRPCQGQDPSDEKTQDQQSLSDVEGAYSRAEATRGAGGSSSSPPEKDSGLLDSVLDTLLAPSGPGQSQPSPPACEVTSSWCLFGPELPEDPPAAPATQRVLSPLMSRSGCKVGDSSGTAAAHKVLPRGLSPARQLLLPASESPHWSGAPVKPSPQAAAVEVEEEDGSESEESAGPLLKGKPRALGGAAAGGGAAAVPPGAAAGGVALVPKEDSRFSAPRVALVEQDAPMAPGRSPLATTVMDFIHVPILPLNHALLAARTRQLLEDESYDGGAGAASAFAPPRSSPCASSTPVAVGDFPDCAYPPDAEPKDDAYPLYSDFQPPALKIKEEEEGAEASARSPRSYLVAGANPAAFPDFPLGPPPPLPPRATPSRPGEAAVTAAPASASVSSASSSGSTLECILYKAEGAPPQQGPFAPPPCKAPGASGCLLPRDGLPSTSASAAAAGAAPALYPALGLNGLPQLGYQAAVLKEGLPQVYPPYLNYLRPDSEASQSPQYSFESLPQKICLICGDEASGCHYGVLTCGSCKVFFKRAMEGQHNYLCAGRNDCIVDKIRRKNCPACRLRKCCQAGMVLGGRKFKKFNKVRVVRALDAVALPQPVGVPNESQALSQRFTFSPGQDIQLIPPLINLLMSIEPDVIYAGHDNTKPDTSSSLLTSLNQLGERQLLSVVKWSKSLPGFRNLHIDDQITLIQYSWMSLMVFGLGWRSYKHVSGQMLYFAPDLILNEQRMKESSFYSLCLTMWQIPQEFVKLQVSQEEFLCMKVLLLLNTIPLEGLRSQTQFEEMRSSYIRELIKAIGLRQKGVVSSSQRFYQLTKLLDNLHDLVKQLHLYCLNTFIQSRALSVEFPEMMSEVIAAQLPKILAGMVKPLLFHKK
Method in brief: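 Fluorescence from LiveBLAzer B/G FRET substrate cleavage (2 hr, RT) reported PR activation in PR-UAS-bla HEK 293T cells treated 16 hr at 37C/5% CO2 with compounds; medium contained 2% charcoal-stripped FBS.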

[3] = target: Progesterone receptor (Homo sapiens) (UniProt P06401); assay: qHTS assay to identify small molecule antagonists of the progesterone receptor (PR) signaling pathway (AID 1346795; active means well fitted inhibition curve with a large enough effect in the signal ratio in the repeat runs, not every such curve was filed as active; the % refers to the signal ratio; further: potency means the concentration at half of the fitted maximal effect)
Method in brief: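 Fluorescence intensity measured 2 hr after adding beta-lactamase FRET substrate to PR-UAS-bla HEK293T cells that had been co-treated 16 hr with compound and 1 nM R5020 (final concentration) in 2% charcoal-stripped FBS.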

[4] = qHTS assay to identify small molecule agonists of the progesterone receptor (PR) signaling pathway - cell viability counter screen (AID 1346799; calls by dose curve; further: nearly all actives have a fitted effect of over 45% in size)
Method in brief: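 In parallel with the beta-lactamase readout, cytotoxicity toward PR-UAS-bla HEK293T cells was measured by CellTiter-Glo luminescence following 16 hr compound incubation in 2% charcoal-stripped FBS medium.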

[5] = qHTS assay to identify small molecule antagonists of the TGF-beta/Smad signaling pathway - cell viability counter screen (AID 1346824); further: nearly all actives have a fitted effect of over 50% in size
Method in brief: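 SBE-bla HEK 293T cells, incubated overnight, then compound plus 0.25 ng/mL TGF-beta1 (stock added) for 5 hr at 37 C. Viability was read in the same wells by CellTiter-Glo luminescence after 30 min at room temperature.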

[6] = qHTS assay to identify small molecule agonists of the TGF-beta/Smad signaling pathway - cell viability counter screen (AID 1346829); further: top concentration of the series differs between compounds; nearly all actives have a fitted effect of over 45% in size
Method in brief: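 CellTiter-Glo luminescence readout; SBE-bla HEK 293T cells, overnight plating, compound 5 hr at 37 C/5% CO2, then bla substrate 2 hr RT, then CellTiter-Glo 30 min RT.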

[7] = qHTS assay to identify small molecule agonists of the TGF-beta/Smad signaling pathway (AID 1346859; active means well fitted activation curve with a large enough effect in the signal ratio in the repeat runs, not every such curve was filed as active; the % refers to the signal ratio; further: series mostly up to about 77 µM)
Method in brief: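 After overnight seeding, SBE-bla HEK 293T cells are dosed with compounds in DMSO and kept 5 hr at 37 C, 5% CO2. LiveBLAzer-type FRET substrate is then applied for 2 hr at room temperature.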

[8] = target: Thyrotropin-releasing hormone receptor (Homo sapiens) (UniProt P34981); assay: qHTS assay to identify small molecule antagonists of the thyrotropin-releasing hormone receptor (TRHR) signaling pathway (AID 1346877; active means well fitted inhibition curve with a large enough effect in the repeat runs, not every such curve was filed as active; further: series mostly up to about 51 µM)
Thyrotropin-releasing hormone receptor (Homo sapiens), sequence (P34981 whole entry, looked up): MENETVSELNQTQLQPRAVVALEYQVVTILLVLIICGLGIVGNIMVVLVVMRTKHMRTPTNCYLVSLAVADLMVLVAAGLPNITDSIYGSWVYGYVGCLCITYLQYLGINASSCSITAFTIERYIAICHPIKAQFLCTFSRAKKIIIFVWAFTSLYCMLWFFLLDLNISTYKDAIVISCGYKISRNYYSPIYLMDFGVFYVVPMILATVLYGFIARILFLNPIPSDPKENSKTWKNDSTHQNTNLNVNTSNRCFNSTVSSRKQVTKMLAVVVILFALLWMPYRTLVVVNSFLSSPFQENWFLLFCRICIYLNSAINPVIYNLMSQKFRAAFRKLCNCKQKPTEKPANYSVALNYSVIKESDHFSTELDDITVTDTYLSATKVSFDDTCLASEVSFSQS
Method in brief: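 Antagonism is measured as suppression of the calcium response to 1 nM TRH in TRHR-HEK293 cells that have been dye-loaded for 2 h at 37 °C after overnight plating. Each compound is tested at 15 concentrations in triplicate.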

[9] = target: Thyrotropin-releasing hormone receptor (Homo sapiens) (UniProt P34981); assay: qHTS assay to identify small molecule agonists of the thyrotropin-releasing hormone receptor (TRHR) signaling pathway (AID 1346891; calls by dose curve;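 further: HEK293 cells expressing TRHR with calcium dye readout; series mostly up to about 58 µM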)
Method in brief: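 Compounds were tested as agonists at 15 concentrations, in triplicate, on TRHR-Hek293 cells; calcium-sensitive dye fluorescence was recorded for 3 min following addition.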

[10] = Human pregnane X receptor (PXR) small molecule agonists, qHTS cell viability counter screen (AID 1346977); further: nearly all actives have a fitted effect of over 50% in size; further: potency means the concentration at half of the fitted maximal effect
Method in brief: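 Viability counter screen: CellTiter-Fluor signal in PXR-Luc HepG2 cells, 24hr compound exposure, 37C, 5% CO2.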

[11] = Caspase-3/7 induction in HepG2 cells by small molecules, qHTS assay (AID 1346978); further: nearly all actives have a fitted effect of over 15% in size
Method in brief: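 Wild-type HepG2 cells, 2,000/well, settled 5 hr at 37 C and 5% CO2, then compound-treated for 17 hr; caspase-3/7 activity read by luminescent Caspase-Glo 3/7 after 30 min at room temperature.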

[12] = Caspase-3/7 induction in CHO-K1 cells by small molecules, qHTS cell viability counter screen (AID 1346979); further: nearly all actives have a fitted effect of over 35% in size; further: potency means the concentration at half of the fitted maximal effect
Method in brief: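 Viability readout by fluorescence (CellTiter-Fluor) on wild-type CHO-K1 cells exposed for 16hr at 37C and 5% CO2 to compounds delivered in DMSO; reagent incubated 1hr before reading.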

[13] = Caspase-3/7 induction in CHO-K1 cells by small molecules, qHTS assay (AID 1346980); further: nearly all actives have a fitted effect of over 15% in size
Method in brief: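 Wild-type CHO-K1 cells exposed to compounds for 17hr at 37 C, 5% CO2. Caspase-3/7 activity then measured by Caspase-Glo 3/7 luminescence after 30min at room temperature.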

[14] = Caspase-3/7 induction in HepG2 cells by small molecules, qHTS cell viability counter screen (AID 1346981); further: nearly all actives have a fitted effect of over 30% in size; further: potency means the concentration at half of the fitted maximal effect
Method in brief: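 Cell viability is measured as a cytotoxicity counter screen alongside the Caspase-Glo 3/7 readout in identical wells. Wild-type HepG2 cells are treated with test compounds for 16 hr at 37 C before CellTiter-Fluor addition and a 1-hr incubation.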

[15] = target: Nuclear receptor subfamily 1 group I member 2 (Homo sapiens) (UniProt O75469); assay: Human pregnane X receptor (PXR) small molecule agonists, qHTS assay (AID 1346982); further: nearly all actives have a fitted effect of over 35% in size; further: potency means the concentration at half of the fitted maximal effect
Nuclear receptor subfamily 1 group I member 2 (Homo sapiens), sequence (O75469 whole entry, looked up): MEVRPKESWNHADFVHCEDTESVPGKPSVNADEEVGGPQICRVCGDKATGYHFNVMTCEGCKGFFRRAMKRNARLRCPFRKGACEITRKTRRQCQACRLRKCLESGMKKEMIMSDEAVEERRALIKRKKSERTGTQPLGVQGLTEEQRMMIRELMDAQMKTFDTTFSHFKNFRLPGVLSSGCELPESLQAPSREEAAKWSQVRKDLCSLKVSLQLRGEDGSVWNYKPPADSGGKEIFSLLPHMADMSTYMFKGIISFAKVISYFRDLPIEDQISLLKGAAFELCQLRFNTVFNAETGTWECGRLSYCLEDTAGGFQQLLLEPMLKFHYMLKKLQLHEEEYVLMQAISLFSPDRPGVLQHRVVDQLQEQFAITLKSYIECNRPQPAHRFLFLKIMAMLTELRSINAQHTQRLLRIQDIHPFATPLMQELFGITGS
Method in brief: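 Cells: HepG2 stably carrying PXR-Luc. Medium held 5% charcoal-stripped FBS. Compounds in DMSO added after 5 hr plating, incubated 24 hr, then luminescence quantified with ONE-Glo.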

[16] = target: Cytochrome P450 2D6 (Homo sapiens) (UniProt P10635); assay: Cytochrome P450 Family 2 Subfamily D Member 6 (CYP2D6) small molecule antagonists: luciferase reporter qHTS assay (AID 1671196); further: nearly all actives have a fitted effect of over 50% in size; further: potency means the concentration at half of the fitted maximal effect
Cytochrome P450 2D6 (Homo sapiens), sequence (P10635 whole entry, looked up): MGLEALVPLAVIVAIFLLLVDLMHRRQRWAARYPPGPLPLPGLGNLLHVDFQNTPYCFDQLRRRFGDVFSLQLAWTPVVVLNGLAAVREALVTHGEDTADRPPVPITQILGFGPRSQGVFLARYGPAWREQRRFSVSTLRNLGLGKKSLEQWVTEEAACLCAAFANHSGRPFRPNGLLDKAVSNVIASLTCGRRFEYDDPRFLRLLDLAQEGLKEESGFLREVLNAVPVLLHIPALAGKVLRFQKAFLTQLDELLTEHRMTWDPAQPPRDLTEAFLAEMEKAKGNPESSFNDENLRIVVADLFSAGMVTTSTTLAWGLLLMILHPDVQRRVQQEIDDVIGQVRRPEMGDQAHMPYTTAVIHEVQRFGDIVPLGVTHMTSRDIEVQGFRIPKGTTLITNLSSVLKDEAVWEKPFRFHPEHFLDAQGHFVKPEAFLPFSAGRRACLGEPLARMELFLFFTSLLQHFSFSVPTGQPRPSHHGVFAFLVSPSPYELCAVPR
Method in brief: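 Enzyme and proluciferin substrate were first combined with test chemical for 10 min at room temperature. Adding NADPH regeneration solution started a 1 h reaction, stopped with luciferin detection reagent and read by luminescence 20 min later.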

[17] = qHTS assay to identify small molecule antagonists of the progesterone receptor (PR) signaling pathway - cell viability counter screen (AID 1346798); further: series mostly up to about 92 µM; nearly all actives have a fitted effect of over 50% in size
Method in brief: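 CellTiter-Glo luminescence; PR-UAS-bla HEK293T, 3,000 cells/well; compound + R5020, 16 hr, 37C/5% CO2; 30 min RT before read.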

[18] = target: Nuclear receptor subfamily 1 group I member 2 (Rattus norvegicus) (UniProt Q9R1A7); assay: Rat pregnane X receptor (rPXR) activation by small molecules, qHTS assay (AID 1346983); details: rPXR luciferase reporter cells, One-Glo luminescence, 24 h; max activation: stronger effect = higher value; further: nearly all actives have a fitted effect of over 20% in size
Nuclear receptor subfamily 1 group I member 2 (Rattus norvegicus), sequence (Q9R1A7 whole entry, looked up): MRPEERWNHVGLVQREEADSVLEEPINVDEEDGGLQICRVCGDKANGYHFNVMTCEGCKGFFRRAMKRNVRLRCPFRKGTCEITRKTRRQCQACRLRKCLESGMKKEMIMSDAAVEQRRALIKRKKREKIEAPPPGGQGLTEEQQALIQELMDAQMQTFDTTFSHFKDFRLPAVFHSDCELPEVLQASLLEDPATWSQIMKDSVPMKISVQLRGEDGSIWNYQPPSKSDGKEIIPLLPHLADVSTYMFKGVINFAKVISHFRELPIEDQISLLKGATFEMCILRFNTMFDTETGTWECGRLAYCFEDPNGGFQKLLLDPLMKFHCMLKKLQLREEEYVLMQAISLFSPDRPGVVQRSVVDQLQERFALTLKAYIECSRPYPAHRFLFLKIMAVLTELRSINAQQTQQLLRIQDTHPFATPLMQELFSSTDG
Method in brief: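 Cell-based rPXR activation assay: rPXR cells, 2,000 per well, rested 5hr at 37 C, then exposed to compounds in DMSO for 24 hr at 37 C. Luciferase activity read by One-Glo luminescence after 30 min at room temperature.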

[19] = target: Nuclear receptor subfamily 1 group I member 2 (Homo sapiens) (UniProt O75469); assay: CYP3A4 induction through human pregnane X receptor (PXR) by small molecules, qHTS assay (AID 1346984); further: nearly all actives have a fitted effect of over 40% in size
Method in brief: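 Quantitative HTS in DPX-2 cells, i.e. HepG2 transfected with PXR response element and CYP3A4-promoter luciferase. Compounds in DMSO incubated 24hr at 37C; then P450-Glo CYP3A4 substrate, 3uM final, 3hr; One-Glo luminescence.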

[20] = target: Nuclear receptor subfamily 1 group I member 2 (Homo sapiens) (UniProt O75469); assay: Human pregnane X receptor (PXR) activation by small molecules, qHTS assay (AID 1346985); further: nearly all actives have a fitted effect of over 40% in size
Method in brief: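 DPX-2 cells (HepG2 co-transfected with a PXR response element and a CYP3A4-promoter luciferase construct) were seeded at 2,000 per well, rested 5 hr at 37C, then exposed to DMSO-dissolved compounds for 24 hr. Activation was read as luciferase luminescence.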
On the % scale 0 is the no-effect control and ±100 the full control effect.

CC1=CC(C)(C)Nc2ccccc21
active: Potency [15] 8.41 µM
inactive: Potency [1] | Potency [2] | Potency [3] | Potency [4] | Potency [5] | Potency [6] | outcome [7] | Potency [8] | Potency [9] | Potency [10] | Potency [11] | Potency [12] | Potency [13] | Potency [14] | Potency [16]

C1COCCN1
inactive: Potency [1] | Potency [2] | Potency [3] | Potency [4] | Potency [5] | Potency [6] | outcome [7] | Potency [10] | Potency [11] | Potency [12] | Potency [13] | Potency [14] | Potency [15] | Potency [16]

CC/C=C\C/C=C\C/C=C\CCCCCCCC(=O)O
inactive: Potency [1] | Potency [17] | Potency [5] | Potency [6] | outcome [7] | Potency [8] | Potency [9] | Potency [10] | Potency [11] | Potency [13] | Potency [14] | max activation [18] -1.32% | Potency [19] | Potency [20]
active: Potency [16] 19.8 µM
inactive and 61.1 µM (active): Potency [12] | Potency [15]

CCCCCCCCCCC(CO)CCCCCCCC (centres undefined)
inactive: Potency [1] | Potency [17] | Potency [4] | Potency [5] | Potency [6] | outcome [7] | Potency [10] | Potency [11] | Potency [12] | Potency [13] | Potency [14] | Potency [15] | max activation [18] -1.75% | Potency [19] | Potency [20] | Potency [16]

c1ccc2c(c1)ccc1ncccc12
active: Potency [15] 60.7 µM and 61.1 µM | Potency [16] 7.91 µM
inactive: Potency [1] | Potency [4] | Potency [5] | Potency [6] | outcome [7] | Potency [8] | Potency [9] | Potency [10] | Potency [11] | Potency [12] | Potency [13] | Potency [14]

COCCOCCOCCO
inactive: Potency [1] | Potency [17] | Potency [4] | Potency [5] | Potency [6] | outcome [7] | Potency [8] | Potency [9] | Potency [10] | Potency [11] | Potency [12] | Potency [13] | Potency [14] | Potency [15] | Potency [16]

C=CC(=O)OCCCC
inactive: Potency [1] | Potency [3] | Potency [17] | Potency [4] | Potency [6] | outcome [7] | Potency [8] | Potency [9] | Potency [10] | Potency [11] | Potency [12] | Potency [13] | Potency [14] | Potency [15] | Potency [16]

CN(Cc1cnc2nc(N)nc(N)c2n1)c1ccc(C(=O)N[C@@H](CCC(=O)O)C(=O)O)cc1
active: Potency [3] 0.133 µM
inactive: Potency [1] | Potency [17] | Potency [4] | outcome [7] | Potency [10] | Potency [11] | Potency [12] | Potency [13] | Potency [14] | Potency [15] | max activation [18] -6.01% | Potency [19] | Potency [20] | Potency [16]

Nc1ccc(O)c(N)c1
active: Potency [1] 60.7 µM and 54.5 µM | Potency [10] 44.7 µM | Potency [12] 60.7 µM and 30.6 µM | Potency [14] 54.1 µM and 48.6 µM | Potency [16] 35.3 µM and 31.7 µM
inactive: Potency [3] | Potency [4] | Potency [6] | outcome [7] | Potency [8] | Potency [9] | Potency [11] | Potency [13] | Potency [15]

OC[C@H]1O[C@@H]2O[C@H]3[C@H](O)[C@@H](O)[C@@H](O[C@H]4[C@H](O)[C@@H](O)[C@@H](O[C@H]5[C@H](O)[C@@H](O)[C@@H](O[C@H]6[C@H](O)[C@@H](O)[C@@H](O[C@H]7[C@H](O)[C@@H](O)[C@@H](O[C@H]1[C@H](O)[C@H]2O)O[C@@H]7CO)O[C@@H]6CO)O[C@@H]5CO)O[C@@H]4CO)O[C@@H]3CO
inactive: Potency [1] | Potency [5] | Potency [6] | outcome [7] | Potency [8] | Potency [9] | Potency [10] | Potency [11] | Potency [12] | Potency [13] | Potency [14] | Potency [15] | max activation [18] -2.41% | Potency [19] | Potency [20] | Potency [16]
inactive and 22.9 µM (active): Potency [3]

ClC/C=C/CCl
62.8 µM (active) and inactive: Potency [16]
inactive: Potency [1] | Potency [3] | Potency [17] | Potency [4] | Potency [6] | outcome [7] | Potency [8] | Potency [9] | Potency [11] | Potency [12] | Potency [13] | Potency [14] | Potency [15]

Clc1ccc(Sc2cc(Cl)c(Cl)cc2Cl)cc1
active: Potency [3] 24.3 µM
inactive: Potency [1] | Potency [4] | Potency [5] | Potency [6] | outcome [7] | Potency [8] | Potency [9] | Potency [10] | Potency [11] | Potency [12] | Potency [13] | Potency [14] | Potency [16]
59.5 µM (active) and inactive: Potency [15]

C/C=C/C(=O)N(CC)c1ccccc1C
inactive: Potency [1] | Potency [3] | Potency [4] | Potency [5] | Potency [6] | outcome [7] | Potency [8] | Potency [9] | Potency [10] | Potency [11] | Potency [12] | Potency [13] | Potency [14] | Potency [15] | max activation [18] -1.94% | Potency [19] | Potency [16]
